Assay results published in ChEMBL document CHEMBL5724796, “Tm Shift (DSF) assay results for EUbOPEN Chemogenomics Library” (2024).

Target: Casein kinase I isoform delta (Homo sapiens) (UniProt P48730)
Conditions: Compound concentration 20.0 uM

Chain of Casein kinase I isoform delta (Homo sapiens) (P48730 whole entry, looked up, canonical isoform): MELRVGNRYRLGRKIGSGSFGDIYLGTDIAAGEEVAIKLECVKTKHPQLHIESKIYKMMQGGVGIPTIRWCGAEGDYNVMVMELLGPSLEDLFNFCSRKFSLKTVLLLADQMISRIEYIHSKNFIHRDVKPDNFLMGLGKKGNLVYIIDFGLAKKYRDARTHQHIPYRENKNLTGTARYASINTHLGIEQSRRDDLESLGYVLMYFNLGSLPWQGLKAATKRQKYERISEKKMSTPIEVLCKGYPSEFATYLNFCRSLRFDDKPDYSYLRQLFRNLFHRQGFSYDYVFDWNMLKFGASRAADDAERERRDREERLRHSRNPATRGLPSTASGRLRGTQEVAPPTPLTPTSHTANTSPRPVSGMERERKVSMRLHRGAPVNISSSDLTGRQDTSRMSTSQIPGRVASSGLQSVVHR

**Q.** For COc1cc(C)[nH]c(=O)c1CNC(=O)c1c(C)n([C@H](C)C2CCN(CC(F)(F)F)CC2)c2ccccc12, which ΔTm is on record?
**A.** 0.08 °C

**Q.** How did the ΔTm turn out when Fc1ccc(C(OCCN2CCN(CCCc3ccccc3)CC2)c2ccc(F)cc2)cc1 was run?
**A.** -0.45 °C

**Q.** With C[C@]12O[C@H](C[C@]1(O)CO)n1c3ccccc3c3c4c(c5c6ccccc6n2c5c31)CNC4=O as the molecule, how does the ΔTm read?
**A.** 2.18 °C

**Q.** How did the ΔTm turn out when O=[N+]([O-])c1cc(O)c(O)c([N+](=O)[O-])c1 was run?
**A.** -0.22 °C

**Q.** Which ΔTm does the source give for CNC(=O)c1cc(C(=O)NC2CC2)cn(Cc2ccccc2)c1=O here?
**A.** -0.13 °C

**Q.** With N#Cc1ccc([C@H]2CCCC[C@H]2O)cc1C(F)(F)F as the molecule, how does the ΔTm read?
**A.** 0.3 °C

**Q.** With O=C1C(P(=O)(O)O)CC(O)N1O (configuration not stated) as the molecule, how does the ΔTm read?
**A.** -0.38 °C

**Q.** CCS(=O)(=O)N1CCC([C@@H](C)n2c(C)c(C(=O)NCc3c(OC)cc(C)[nH]c3=O)c3ccccc32)CC1 was tested. Which ΔTm did it give?
**A.** 0.01 °C

**Q.** How did the ΔTm turn out when COc1cc(C)[nH]c(=O)c1CNC(=O)c1c(C)n([C@H](C)C2CCOCC2)c2ccccc12 was run?
**A.** 0.07 °C

**Q.** With CC(C)n1nc(-c2cc3cc(O)ccc3[nH]2)c2c(N)ncnc21 as the molecule, how does the ΔTm read?
**A.** 5.15 °C

**Q.** With O=C1C(P(=O)(O)O)CCCN1O (configuration not stated) as the molecule, how does the ΔTm read?
**A.** -0.23 °C

**Q.** O=C(N1CCCC[C@@H]1Cc1ccccc1)n1cc(-c2ccc(-c3ccccc3)cc2)nn1 was tested. Which ΔTm did it give?
**A.** -1.21 °C

**Q.** For N#Cc1ccc(N2N=C3c4ccc(C(=O)O)cc4CC[C@@H]3[C@@H]2C2CCCC2)cc1Cl, which ΔTm is on record?
**A.** -4.9 °C

**Q.** How did the ΔTm turn out when Cc1sc2c(c1C)C(c1ccc(Cl)cc1)=N[C@@H](CC(=O)OC(C)(C)C)c1nnc(C)n1-2 was run?
**A.** 0.21 °C

**Q.** How did the ΔTm turn out when C=CCO/N=C1\c2ccccc2-c2nc(C#N)c(C#N)nc21 was run?
**A.** -1.63 °C

**Q.** Nc1cccc(CNC(=O)c2ccc(Oc3ccc(OCc4cccc(F)c4)cc3)nc2)c1 was tested. Which ΔTm did it give?
**A.** -0.56 °C

**Q.** With CC(=O)Nc1ccc(OC[C@](C)(O)C(=O)Nc2ccc([N+](=O)[O-])c(C(F)(F)F)c2)cc1 as the molecule, how does the ΔTm read?
**A.** 0.23 °C

**Q.** Which ΔTm does the source give for C=Cc1cc(C(=O)Nc2ccc(C(=N)N)cc2)c(-c2ccc(C(=O)NCC3CC3)nc2C(=O)O)cc1OC here?
**A.** 0.02 °C

**Q.** How did the ΔTm turn out when N[C@H]1CC[C@H](N[C@@H]2C[C@H]2c2ccccc2)CC1 was run?
**A.** -0.14 °C

**Q.** Which ΔTm does the source give for Cc1ccc(N2C(=O)/C(=C/C=C/c3ccco3)C(=O)NC2=S)cc1Cl here?
**A.** 0.31 °C

**Q.** How did the ΔTm turn out when COc1cn(-c2ccc(-n3cccn3)cc2F)nc(-c2ccnn2-c2ccccc2)c1=O was run?
**A.** 0.13 °C

**Q.** How did the ΔTm turn out when CCOC(=O)c1ccc(-c2ccc(OC(=O)N(C)Cc3cccc(-c4ccncc4)c3)cc2)cc1 was run?
**A.** -0.29 °C
